MITF primary – human MITF inhibition, primary screen; O75030; inhibition, % at 2.6 µM; 650,000 tested, 0.91% active; AlphaScreen MITF homodimerization, bead proximity signal; in the data active means inhibition above about 50%;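 further: 0% = vehicle wells with protein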
GPR151 ag – human GPR151 activation; Q8TDV0; PathHunter beta-arrestin GPR151 cells, luminescence; activation, % at 11.2 µM; 650,000 tested, 1% active; AID 1508602; in the data active means activation above about 4.9%;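 further: 0% = median of compound wells and 100% = cells with positive control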
FBW7 activator – human FBW7 E3 ligase activation, primary screen; Q969H0; 650,000 tested, 0.13% active; AlphaScreen FBW7–phospho-cyclin E peptide binding, activator screen; normalized activity (activation), % at 26.1 µM; in the data active means normalized activity above about 1.9%;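 further: purified mutant Fbw7 with reduced substrate affinity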
Target sequence (Q969H0 whole entry, looked up): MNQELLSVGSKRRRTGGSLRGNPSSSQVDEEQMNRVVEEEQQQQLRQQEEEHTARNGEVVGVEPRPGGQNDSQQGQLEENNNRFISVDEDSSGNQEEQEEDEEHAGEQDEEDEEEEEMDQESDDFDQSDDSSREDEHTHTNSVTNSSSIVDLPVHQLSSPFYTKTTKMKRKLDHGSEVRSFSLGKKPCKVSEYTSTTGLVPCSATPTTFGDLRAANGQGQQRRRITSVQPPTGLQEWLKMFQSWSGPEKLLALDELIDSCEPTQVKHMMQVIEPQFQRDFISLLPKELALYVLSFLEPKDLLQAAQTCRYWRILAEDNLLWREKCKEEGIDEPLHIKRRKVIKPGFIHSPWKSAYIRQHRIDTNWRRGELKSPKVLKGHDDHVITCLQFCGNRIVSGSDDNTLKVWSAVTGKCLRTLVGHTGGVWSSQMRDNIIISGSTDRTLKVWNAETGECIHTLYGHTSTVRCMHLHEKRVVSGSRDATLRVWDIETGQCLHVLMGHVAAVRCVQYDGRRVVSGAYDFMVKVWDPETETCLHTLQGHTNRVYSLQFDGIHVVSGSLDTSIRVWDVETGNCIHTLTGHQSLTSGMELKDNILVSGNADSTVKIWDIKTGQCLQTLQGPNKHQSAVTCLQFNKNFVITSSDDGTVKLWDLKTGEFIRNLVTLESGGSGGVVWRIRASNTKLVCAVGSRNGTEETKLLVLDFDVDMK
TEAD-YAP inh – TEAD-YAP interaction inhibition. HEK-TIYL cells, TEAD-Gal4/YAP UAS-luciferase luminescence. 640,000 tested, 1.4% active. inhibition, % at 9.12 µM. AID 1259422; in the data active means inhibition above about 32%;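 further: 0% = median of test compound wells and 100% = reference inhibitor wells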
The depositor's hits bear a star. Shown are actives, neighbours in structure and some others; about 3.4% of the full set was active somewhere.

SMILES	MITF primary	GPR151 ag	FBW7 activator	TEAD-YAP inh
Nc1nnc(CC(=O)N/N=C/c2ccc(OCc3ccccc3F)cc2)s1	-15	-4	0	-5
COc1ccc(/C=C2/SC(=N)N(c3cc(C)ccc3C)C2=O)cc1	8	2	0	38*
CC1=C(C#N)C(=O)NC(=O)/C1=C\c1ccc(-c2ccc(C(=O)O)c(Cl)c2)o1	58*	0	0	6
Nn1c(Cc2ccccc2F)nnc1SCc1cc(=O)oc2cc(O)c(O)cc12	95*	-1	-1	6
CCCN(CCC)CP(=O)(O)CCC(=O)O	0	0	0	4
CCN(CC)S(=O)(=O)c1cccc(C(=O)N/N=C/c2ccc(O)c(O)c2O)c1	61*	2	-1	-6
O=C1CCCN1CCn1cnc2c(NCc3nc4ccccc4[nH]3)nc(Nc3ccc4ncccc4c3)nc21	6	-2	0	59*
COc1ccc(NC(=O)COc2ccc(-c3ccccc3)cc2)c([N+](=O)[O-])c1	9	0	0	5
CC1=C(C(=O)OCCOc2ccccc2)C(c2ccc(Cl)c(Cl)c2)NC(=O)N1C (centres undefined)	-10	-1	0	-6
Cc1cc(C)c(C#N)c(SC2CC(=O)N(c3ccccc3)C2=O)n1 (centres undefined)	3	0	1	38*
Cc1cc(C)nc(/N=C(\N)Nc2ccccc2-c2ccccc2)n1	1	1	0	43*
O=C(Cc1ccccc1)Nc1cccc(C(=O)OCC(=O)c2ccc([N+](=O)[O-])cc2)c1	-7	-1	0	-15
COc1ccc(C2=CC(c3ccc(F)cc3)n3ncnc3N2)cc1 (centres undefined)	-1	-2	0	-14
CCCOC(=O)c1ccc(N2C(=O)C3CCCCC3C2=O)cc1 (centres undefined)	2	-2	0	-6
CCc1ccc(NC(=O)C2C3C=CC4(CN(CCCN5CCOCC5)C(=O)C24)O3)cc1 (centres undefined)	2	0	0	1
CC(C)(C)C(C)(O)C#Cc1ccccc1 (centres undefined)	0	-8	0	83*
Cc1ccc2nc(-c3ccc(O)cc3)oc2c1	2	-6	0	98*
O=C(Cn1c(=O)n(Cc2cccnc2)c(=O)c2ncccc21)c1ccc(F)cc1	-1	0	0	-3
CCN(CC)c1ccc(/C=N/NC(=O)c2nnn(-c3nonc3N)c2COC)c(O)c1	-7	0	0	37*
COc1cccc(-c2cc3nc(C4CCCNC4)cc(N)n3n2)c1 (centres undefined)	-9	0	0	37*
Cc1ccc(-c2nc(N3CCN(C)CC3)c3ccccc3n2)cc1	12	-1	0	-6
COC(=O)Cn1nnc2c(cnn2-c2ccccc2)c1=O	10	-3	1	-39
N#Cc1ccccc1NC(=S)NC(=O)c1ccc([N+](=O)[O-])cc1	8	-1	0	0
CC(C)Cc1ccc(S(=O)(=O)Nc2ccc3c(c2)n(C)c(=O)n3C)cc1	1	1	0	33*
C/C(CC(=O)Nc1cccc(C(F)(F)F)c1)=N\NC(=O)c1ccc2ccccc2c1	7	0	0	51*
SMILES	MITF primary	GPR151 ag	FBW7 activator	TEAD-YAP inh
COc1ccc(CCN(C)C2CCCN(C3CCSCC3)C2)cc1OC (centres undefined)	2	0	0	-2
CN(C)CCCn1c(SCC(N)=O)nnc1-c1ccncc1	8	-1	0	3
CC(=O)Nc1nc(-c2cc(Cl)ccc2Cl)cs1	4	-1	0	6
N#CCSc1nc2cc(C(=O)NCc3cccc(Cl)c3)ccc2c(=O)n1Cc1ccccc1	-4	-2	0	4
COc1ccc2nc(NC(=O)c3sc4ccccc4c3Cl)sc2c1	-8	0	0	-9
COc1ccc(C(NC(C)=O)c2c(OC(C)=O)ccc3ccccc23)cc1 (centres undefined)	15	0	1	62*
Fc1ccccc1-c1cnn2c(NCCc3ccccn3)ccnc12	-14	-3	0	72*
Cc1sc2ncnc(NCc3ccc(Cl)cc3)c2c1C	-4	1	0	-3
Nc1cccc(-c2nc3cc(N)ccc3o2)c1	-1	-4	0	-34
COC(=O)c1ccc(C)c(NS(=O)(=O)c2ccc(OC)cc2)c1	5	-1	0	66*
CC(C)n1cnc2c(NCCc3ccc(O)cc3)nc(-c3cccc(N)c3)nc21	8	0	0	12
Cc1ccc(CN2CCN3CCCC3C2C)c(C)c1 (centres undefined)	-2	0	0	-5
COC(=O)c1cc(C(=O)OC)cc(N2C(=O)c3ccc(Oc4ccc([N+](=O)[O-])cc4)cc3C2=O)c1	17	1	0	8
COc1cc(C2Nc3ccc(C(=O)c4ccccc4)cc3NC3=C2C(=O)CC(C)(C)C3)ccc1O (centres undefined)	-1	0	0	41*
CNC(=O)c1ccccc1Nc1cc(Nc2ccc3[nH]c(=O)oc3c2)ncc1C(F)(F)F	11	1	0	33*
O=C(N/N=C/c1c(O)ccc2ccccc12)c1ccc(=O)[nH]n1	68*	0	-1	86*
CCCOc1ccccc1C1C2=C(CCCC2=O)N(C)C2=C1C(=O)CCC2	3	0	3.0*	8
CCCOc1ccccc1C1C(C(=O)OCC(C)C)=C(C)NC2=C1C(=O)CC(c1ccc(Cl)cc1)C2 (centres undefined)	10	0	0	-1
O=C(C1CCN(Cc2ccccc2O)CC1)N1CCc2ccccc2C1	38	0	0	15
CSc1ccc(/C=C(\C#N)c2ccccn2)cc1	10	-3	0	-7
CCCNc1nc(Nc2ccc(N3CCOCC3)cc2)nc2nc[nH]c12	6	3	0	16
Cc1ccc(CCNC(=O)c2c(N)[nH]n3c(=O)c4ccccc4nc23)cc1	4	-1	0	35*
O=S(=O)(c1ccc(-c2csc(N/N=C/c3cccs3)n2)cc1)N1CCCC1	7	-1	1	51*
COc1ccc2c(c1)CC(c1nc3ccc(-c4cn[nH]c4C)cc3c(=O)[nH]1)CO2 (centres undefined)	4	0	0	32*
O=C1Nc2ccccc2/C1=N/n1c(-c2ccccc2)nc2ccccc2c1=O	-3	0	0	32*
SMILES	MITF primary	GPR151 ag	FBW7 activator	TEAD-YAP inh
COc1cccc(N2C(=O)NC(=O)/C(=C/C=C/c3ccco3)C2=O)c1	18	4	0	3
O=C(O)C1Nc2ccc(OC(F)(F)F)cc2C2C=CCC12 (centres undefined)	75*	0	0	1
Cc1ccc(S(=O)(=O)Nc2ccccc2C(=O)Nc2nc(-c3ccc(F)cc3)cs2)cc1	0	2	0	54*
NS(=O)(=O)c1ccc(Nc2nccc(-c3cccc(Nc4ccccc4)c3)n2)cc1	1	3	0	54*
COc1ccc2ccccc2c1CN1CCN(C(=O)c2cccnc2)CC1	50	-1	0	0
COc1ccc2c(c1)CC(c1nc3c(OCCN(C)C)cc(-c4cn[nH]c4)cc3s1)CO2 (centres undefined)	47	1	-1	73*
Cc1noc(/C=C/N(C)C)c1S(=O)(=O)NCCN1CCN(c2ccccc2F)CC1	-3	5	0	-4
CCOc1ccc(-c2cn3c(CC(=O)N4CCCCC4CC)csc3n2)cc1 (centres undefined)	11	0	0	-9
